High-throughput results deposited in PubChem BioAssay by National Center for Advancing Translational Sciences (NCATS).
Tau fluor counter: counter-screen for tau fibril formation inhibitors; tau K18 P301L Alexa594 fluorescence, heparin fibrillization; Potency, µM (titrated, usually from 57.7 µM), inactives show top-dose activity change, negative = decrease; hit rate 0.93% among 280,000; active = well fitted curve in the direction sought with a large enough effect; inconclusive = small, poorly fitted or top-dose-only effect, or another doubt; inactive = no such curve, though single readings can be large; an effect the other way counts as inactive or inconclusive; also: nearly all actives have a fitted effect of over 55% in size
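Human tau K18 P301L (15 uM unlabeled, 0.24 uM Alexa 594-labeled) in 100 mM sodium acetate pH 7 with 20 uM heparin, 6 hr at 37 C. ThT 30 uM added, 1 hr ambient; Alexa 594 FP and total fluorescence read at 555/632 nm.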
Tau fibril ThT: blocks human tau fibril formation measured by thioflavin T; recombinant tau K18 P301L (four-repeat tau fragment), heparin-induced fibrillization, ThT fluorescence; Potency, µM (top dose mostly 57.4 µM), for the others: at the top dose activity, negative = inhibition, hits mostly inhibitors; hit rate 2.1% among 270,000; AID 1460; active = well fitted curve in the direction sought with a large enough effect; inconclusive = small, poorly fitted or top-dose-only effect, or another doubt; inactive = no such curve, though single readings can be large; an effect the other way counts as inactive or inconclusive; also: nearly all actives have a fitted effect of over 55% in size
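K18 P301L tau (15 uM + 0.24 uM Alexa 594-tagged), heparin 20 uM, NaOAc pH 7, 6 h 37 C; ThT 30 uM, 1 h RT, ex 450/em 510 nm.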
KDM4E inh: JMJD2E (human) inhibition; JMJD2E catalytic domain, FDH-coupled NADH fluorescence (FDH is formaldehyde dehydrogenase); Potency, µM (series often up to 57.1 µM), for inactives: at the top dose activity change, negative = inhibition, actives largely listed as inhibitors; hit rate 1.6% among 230,000;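 also: 0% = wells with enzyme and -100% = buffer wells without enzyme; nearly all actives have a fitted effect of over 50% in size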
ALDH1A1 block: blocks purified human ALDH1A1 activity; Purified ALDH1A1, NADH fluorescence, propionaldehyde substrate; Potency, µM (doses to about 75.3 µM), for inactives: at the highest dose activity, negative = inhibition, most hits filed as inhibitors; hit rate 7.3% among 220,000; AID 1030;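 also: plate controls were no enzyme wells and a reference inhibitor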
Target sequence (P00352 whole entry, looked up): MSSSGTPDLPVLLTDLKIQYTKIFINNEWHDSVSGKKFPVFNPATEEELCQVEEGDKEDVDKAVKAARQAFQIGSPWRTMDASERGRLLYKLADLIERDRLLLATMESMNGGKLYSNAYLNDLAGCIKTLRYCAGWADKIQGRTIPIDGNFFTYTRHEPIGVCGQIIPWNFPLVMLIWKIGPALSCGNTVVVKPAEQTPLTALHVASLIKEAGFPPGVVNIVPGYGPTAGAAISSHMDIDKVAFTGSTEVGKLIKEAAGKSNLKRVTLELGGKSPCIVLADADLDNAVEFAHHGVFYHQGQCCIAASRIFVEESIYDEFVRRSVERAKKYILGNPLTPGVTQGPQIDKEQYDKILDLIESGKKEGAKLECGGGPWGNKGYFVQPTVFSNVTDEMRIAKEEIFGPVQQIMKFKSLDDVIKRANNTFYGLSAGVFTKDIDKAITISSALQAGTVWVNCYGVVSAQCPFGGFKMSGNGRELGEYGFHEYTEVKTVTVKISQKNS
HPGD block: inhibitors of human 15-hydroxyprostaglandin dehydrogenase (HPGD) | purified HPGD, NADH fluorescence kinetic, PGE2 substrate | Potency, µM, without a hit: at the highest dose activity change, negative = inhibition, actives largely listed as inhibitors | hit rate 4.3% among 150,000
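20 nM HPGD preincubated 15 min at room temperature with compound in 50 mM Tris-HCl pH 8, 0.01% Tween 20. Started with 1 mM NAD+ and 30 uM prostaglandin E2; NADH fluorescence (360/450 nm) read 5 times over 30-s intervals, last minus first.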
Tau FP inhib: tau fibrillization inhibition (FP); hit rate 0.39% among 280,000; AID 1468; K18 P301L tau heparin fibrillization, Alexa594 FP, 6 h; Potency, µM (highest dose often 57.7 µM), without a hit: at the top dose activity, negative = inhibition, most hits filed as inhibitors; active = well fitted curve in the direction sought with a large enough effect; inconclusive = small, poorly fitted or top-dose-only effect, or another doubt; inactive = no such curve, though single readings can be large; an effect the other way counts as inactive or inconclusive; also: nearly all actives have a fitted effect of over 55% in size
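FP of Alexa 594-tau after heparin (20 uM) induction. Substrate: human K18 P301L, 15 uM unlabeled, 0.24 uM labeled. Buffer 100 mM sodium acetate pH 7. 6 hr, 37 C.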
* = called active by the depositor; ? = inconclusive; . = no result given; ! = a repeat was not active; [ ] = another dose, or the depositor's remark. Compounds with a hit are over-represented: about 9.9% of the library has one in this group of screens. Unless noted, calls follow the shape of the dose curve; as a rule, active = well fitted inhibition curve with a large enough effect (not every such curve was filed as active); inconclusive = small, poorly fitted or top-dose-only effect, or another doubt; inactive = no such curve, though single readings can be large or run the other way. Unless noted, % is scaled to controls: 0 for no effect and ±100 for the full control effect; potency is read from the fitted curve at half-maximal effect.

SMILES | Tau fluor counter | Tau fibril ThT | KDM4E inh | ALDH1A1 block | HPGD block | Tau FP inhib
CN1CCN(c2nc3ccccc3nc2C(C#N)C(=O)OC2CCCCC2)CC1 (stereo unspecified) | -4.2% | ? | -11.6% | 15.8µM* | -10.1% | 2.5%
Cc1ccc(S(=O)(=O)NCCSc2nnnn2-c2ccccc2)cc1 | -20.8% | 4.6% | 14.7% | 1µM* | -17.6% | -0.9%
COc1ccc(CNc2cc(-c3cccc(NS(C)(=O)=O)c3)ncn2)c(OC)c1 | . | . | . | 19.1% | . | .
CCOc1ccccc1CNC(=O)CCn1c(=O)c2cccn2c2ccc(F)cc21 | -9.4% | -13.7% | . | . | . | -1.2%
CCn1c(=O)c2sccc2n2c(CCCC(=O)N3CCN(c4ccc(F)cc4)CC3)nnc12 | -0.8% | 0.7% | . | . | . | -0.9%
CC1CCN(S(=O)(=O)c2ccc(NC(=S)NC(=O)c3ccc(Cl)cc3)cc2)CC1 | 1.8% | 7.5% | 9.4% | 3.98µM* | -18.3% | ?
C=CCc1cc(/C=C2/NC(=O)N(CC(=O)OC)C2=O)cc(OC)c1O | -12.7% | -3.3% | ? | ? | . | 10.2%
O=C(COC(=O)/C=C/c1cccs1)Nc1ccc2ccccc2c1 | -24.9% | -16.1% | -12.3% | -3.0% | -23.7% | -17.5%
COC(=O)c1ccc(OCC(=O)c2ccc(O)cc2O)cc1 | -0.7% | -3.6% | 3.4% | 2.2% | -14.0% | 2.1%
C=CCn1c(SCC(=O)NC(=O)c2cccc([N+](=O)[O-])c2)nnc1-c1ccccc1 | -7.3% | -7.1% | -13.6% | ? | -8.5% | 3.7%
COC(=O)c1ccc(COC(=O)c2ccc(-n3cnnn3)cc2)o1 | 4.0% | 5.7% | -4.7% | 20µM* | -17.0% | -2.5%
N#CC1=C(N)OC2=C(CC/C2=C\c2ccc(F)cc2)C1c1ccc(F)cc1 (stereo unspecified) | -12.4% | -12.4% | ? | -38.9% | 0.4% | -10.3%
Cn1cc(C(=O)c2ccccc2)cc1-c1nc2ccccc2n1C | -6.3% | -17.5% | -25.5% | -14.1% | ? | 2.2%
COC(=O)c1oc(-c2ccc(Cl)cc2)nc1C | -2.6% | -8.5% | -9.6% | 25.1µM* | . | -2.4%
NNC(=O)Nc1cccc(C(F)(F)F)c1 | -7.8% | -12.7% | 12.0% | ? | . | -1.8%
Cc1cc(C)n(C(C[N+](=O)[O-])c2ccc(Cl)cc2)n1 (stereo unspecified) | -22.6% | ? | -3.4% | ? | 7.94µM* | -0.7%
COc1cccc(C(=O)NCCOc2cc(C)cc(C)c2)c1 | -11.3% | -5.1% | -7.5% | 15.8µM* | -9.5% | -4.3%
O=C(Nc1ccc2c(c1)CCC2)c1ccc(Br)o1 | -12.7% | ? | 1.9% | -8.7% | -23.9% | 1.6%
CCCOc1ccc(N2C(=O)C3ON(c4ccccc4)C(c4ccc(O)c(OC)c4)C3C2=O)cc1 (stereo unspecified) | ? | -17.1% | 4.1% | 31.6µM* | -2.4% | -0.6%
COc1cc(C)c(C(C)C)cc1S(=O)(=O)N1CCN(C)CC1 | -0.2% | -1.3% | -3.0% | 14.1µM* | -14.6% | 0.9%
O=C1C2C3C=CC(C3)C2C(=O)N1/N=C/c1ccc(-c2ccccc2[N+](=O)[O-])o1 (stereo unspecified) | -12.5% | ? | 6.8% | 2.24µM* | -21.9% | 5.5%
O=C1NN(c2cccc(Br)c2)C(=O)/C1=C/c1ccc(-c2cc([N+](=O)[O-])ccc2O)o1 | 4.47µM*[quencher] | 2.82µM* | 5.3% | . | . | ?
CCCN1C2=C(C(=O)CC(C)(C)C2)C(c2ccc(F)cc2)C2=C1c1ccccc1C2=O (stereo unspecified) | ? | ? | -9.9% | ? | 35.5µM* | 5.1%
CCCCN(CC)C(=O)CSc1cc(=O)n(C)c2ccccc12 | -0.6% | -1.7% | ? | ? | 7.08µM* | -0.3%
CCCC1CCC(=NNS(=O)(=O)c2ccc(C)c([N+](=O)[O-])c2)CC1 (stereo unspecified) | -12.4% | -13.7% | -5.3% | ? | -2.5% | 4.6%
Cc1csc(NC(=O)CSc2nsc(SCC(=O)Nc3nc(C)cs3)c2C#N)n1 | 10µM*[quencher] | 3.98µM* | 4.1% | -2.7% | -27.8% | -12.5%
C=CCn1c(C(CCCC)CC(C)O)n[nH]c1=S (stereo unspecified) | 1.0% | -0.4% | 1.1% | 5.5% | -3.7% | -2.4%
O=[N+]([O-])/C(C(Cl)=C(Cl)Cl)=C(/NC1CC1)Sc1ccccc1 | -18.0% | ? | -13.1% | 17.8µM* | . | ?
Cc1c(NC(=O)Nc2ccccc2Cl)c(=O)n(-c2ccccc2)n1C | -6.1% | -7.3% | -1.0% | ? | . | -6.3%
c1ccc(-n2c(SCc3ccncc3)nnc2-c2ccco2)cc1 | -1.4% | -1.7% | ? | 10µM* | -11.2% | 4.0%
